Here are results for 92 compounds from PubChem BioAssay AID2314 (National Center for Advancing Translational Sciences (NCATS), 2010).

Molecules are shown by their SMILES. Values joined by “and” are separate entries in the source; they are usually repeats but may differ in a detail not shown here. Equal values may be shown once. Among all 300,000 compounds or so, about 37,000 (12%) were called active. The sample holds actives, similar compounds and a random draw of the others, so the mix is not that of the screen. Unmarked numbers belong to inactive results. Cut-off read from the data, not from the text of the source: active = max response mostly above about 13% (no sharp cut-off); inactive = mostly below about 14%.

The assay can be described thus: Cycloheximide Counterscreen for Small Molecule Inhibitors of Shiga Toxin. Note: read at 38.3 µM for the half of the compounds with a filed dose; 0% is about no effect. The note with it: cell reporter, cycloheximide protein synthesis inhibition counterscreen; active compounds read high.
Turning to `COC(=O)c1cccc(N2C(=O)C3C4C=CC(CC4)C3C2=O)c1` (configuration not stated), the max response is -3.45%.

For the compound `COc1ccc(S(=O)(=O)N2CCOC2CNC(=O)C(=O)NCc2ccncc2)cc1OC` (configuration not stated), the max response is -2.13%.

Take `Cc1ccccc1NC(=O)N1CCCC1C(=O)NCc1ccccc1` (configuration not stated): the max response was -1.83%.

`NC(=O)c1c(NC(=O)CSc2nc(N)cc(=O)[nH]2)sc2c1CCCC2`: the max response is -0.688%.

Consider `N#CC1=C(N)Oc2c(sc3ccccc23)C1c1ccco1` (configuration not stated), for which the max response is 28.9% (active).

As for `C=CCNC(=O)COc1coc(CN2CCN(Cc3ccccc3)CC2)cc1=O`, the max response was -1.91%.

Turning to `O=S(=O)(Nc1ccc2nc(-c3ccco3)[nH]c2c1)c1ccccc1`, the max response was 33.7% (active).

`O=C(NCCN1CCN(C(=O)c2cccc([N+](=O)[O-])c2)CC1)C(=O)NCc1ccc(Cl)cc1`: the max response was 1.34%.

As to `CC(C)C(=O)Nc1cccc(NC(=O)c2ccc([N+](=O)[O-])cc2Cl)c1`, the max response is 27.7% (active).

For the compound `O=C(Nc1ccc2c(c1)OCCO2)c1ccc(Cl)c(S(=O)(=O)N2CCCCC2)c1`, the max response is 45.3% (active).

In the case of `CC(=O)N1CCCc2cc(S(=O)(=O)N3CCCC(C(=O)N4CCN(c5cccc(Cl)c5)CC4)C3)ccc21` (configuration not stated), the max response is 8.4%.

Regarding `O=C(COc1ccccc1)Nc1ccc(C(=O)N2CCCC2)cc1`, the max response was 37.5%.

Turning to `COC(=O)C1=C(C)NC(=O)NC1/C=C/c1ccccc1` (configuration not stated), the max response is 0.456%.

`CCOCCCN1C(=O)C2C(C(=O)Nc3ccc(OCC)cc3)C3C=CC2(O3)C1C(=O)NC1CCCCC1` (configuration not stated): the max response is -3.23%.

Consider `CCOc1ccc(C(=O)Nc2nccs2)cc1[N+](=O)[O-]`, for which the max response is 28.1% (active).

As to `COc1ccc(NC(=O)CCS(=O)(=O)c2cc3c(cc2Cl)NC(=O)CO3)cc1OC`, the max response was -10.6%.

For `CC1(C)C=C2[C@H]3CC[C@@H]4[C@@]5(C)CCC(=O)C(C)(C)[C@@H]5CC[C@@]4(C)[C@]3(C)CC[C@@]2(C(=O)O)CC1`, the max response was 4.36%.

Take `O=C(CCNS(=O)(=O)c1cccs1)N1CCN(c2ccc(F)cc2)CC1`: the max response was -5.58%.

For `O=C(Cn1nnc(-c2ccccc2)n1)NCc1ccccc1`, the max response was -2.67%.

Regarding `CCCC(C(=O)n1nc(C)cc1C)C(NS(=O)(=O)c1ccc(C)cc1)c1ccccc1` (configuration not stated), the max response was 8.08%.

On to `Cn1c(=O)c2sccc2n(Cc2ccc(Br)cc2)c1=O`, for which the max response was -2.03%.

For `CC(=O)c1ccc(S(=O)(=O)N2CCN(C(=O)/C=C/c3ccc4ccccc4n3)CC2)cc1`, the max response was -1.24%.

For `Cc1ccc(CNC(=O)[C@@H](NC(=O)Cc2ccccc2)C(C)C)cc1`, the max response was 3.51%.

Consider `O=C(Cn1cnc2c(cnn2-c2ccccc2)c1=O)NCc1ccccc1`, for which the max response is 20.7% (active).

Turning to `CC(C(=O)Nc1ccc(O)c(C(=O)O)c1)N1C(=O)/C(=C/c2cccs2)SC1=S` (configuration not stated), the max response was -1.39%.

`O=C(c1ccc(OC2CCN(C/C=C/c3ccc(F)cc3)CC2)cc1)N1CCCCC1`: the max response was -0.769%.

With `Fc1ccc(-c2csc(-c3ccc(C4SCCS4)cc3)n2)cc1F`, the max response was 8.6%.

As for `CN(C(=O)Nc1ccc(Cl)cc1)n1cnc2ccccc2c1=O`, the max response was 3.38%.

On to `O=C(NC(=S)Nc1ccccc1C(=O)O)c1ccc(-c2ccc(Br)cc2)o1`, for which the max response is 45.5% (active).

For `Cn1c2ccccc2c(=O)c2c(=O)n(Cc3ccco3)c(COc3ccccc3)nc21`, the max response was -1.78%.

As to `O=C(Nc1ccc2c(c1)OCCO2)C(c1ccc(F)cc1)N1CCCCC1` (configuration not stated), the max response is -0.355%.

Turning to `CCSc1nc(O)c(C(c2cccc(OC)c2)c2c(O)nc(SCC)[nH]c2=O)c(=O)[nH]1`, the max response is 4%.

`CCOc1ccc(N=Cc2c(O)n(-c3cccc(C)n3)c(=O)c3ccccc23)cc1`: the max response was 9.6%.

Take `COc1ccc2nc(Nc3nc(-c4cc5ccccc5oc4=O)cs3)sc2c1`: the max response is 13.6% (active).

On to `Cc1nn(CC(=O)Nc2ccc3c(c2)OCO3)c(C)c1[N+](=O)[O-]`, for which the max response was 0.353%.

On to `NC(=O)c1ccc(Nc2ccc3c(c2)CCC3)c([N+](=O)[O-])c1`, for which the max response is -2.88%.

`Cc1ccc(CN(CC(=O)NCC2CCCO2)S(=O)(=O)c2ccc(C)cc2)cc1` (configuration not stated): the max response was -1.68%.

Take `CC(=O)Nc1c2c(nn1-c1cccc(C)c1)CSC2`: the max response is 8.26%.

For the compound `O=C(Nc1ccccc1)/C(=C\c1ccco1)NC(=O)c1ccco1`, the max response is 25.7%.

For the compound `Cc1ccc(OCC(=O)Nc2ccc(S(=O)(=O)Nc3ccccn3)cc2)cc1`, the max response was 1.04%.

Turning to `CCN(CC)S(=O)(=O)c1cc(C(=O)Nc2ccccn2)ccc1C`, the max response is 45.1% (active).

Turning to `COc1cc2c(cc1OC)/C(=C/C(=O)c1ccc(NC(C)=O)cc1)NCC2`, the max response was -5.05%.

Regarding `N#C/C(=C(/O)COc1cccc2ccccc12)c1nc2ccccc2[nH]1`, the max response was 2.08%.

As for `COc1ccc(CCNC(=O)c2ccccc2OCc2ccccc2)cc1`, the max response is -1.84%.

Consider `C[C@H]1CCC[C@@]2(C)CCCC[C@]12O`, for which the max response is 12.1%.

For the compound `COc1ccc(NC(=O)CN2C(=O)COc3ccc(S(=O)(=O)N4CCOCC4)cc32)c(OC)c1`, the max response is -3.45%.

For `COc1ccc(-c2nc(CS(=O)CC(=O)NCc3ccccn3)c(C)o2)cc1` (configuration not stated), the max response was 7.49%.

Take `O=C(CN1CCN(c2nc(-c3ccccc3)cs2)CC1)NCc1ccc2c(c1)OCO2`: the max response was -2.7%.

Consider `Cc1cc([N+](=O)[O-])ccc1NC(=O)C1CCCO1` (configuration not stated), for which the max response was 3.91%.

In the case of `COc1ccc(Cn2c(=O)sc3ccccc32)cc1OC`, the max response was -0.76%.

For `COc1cc(C(CCN2CCN(c3ccccc3)CC2)c2c(OC)cc(OC)c3ccc(=O)oc23)cc(OC)c1OC` (configuration not stated), the max response was -1.52% and 15.6%.

For the compound `COc1ccccc1N1CCN(C(=O)c2cc(-c3ccc(Cl)c(Cl)c3)on2)CC1`, the max response was -1.8%.

On to `N/C(=N\OC(=O)CCC1CCCCC1)c1ccccn1`, for which the max response was 38.6% (active).

With `COC(=O)c1ccc(Nc2ncnc3sccc23)cc1`, the max response was 39.2% (active).

Take `Cc1ccc(-n2c(C)nnc2SCC(=O)NC2CC2)cc1`: the max response is 1.87%.

In the case of `COc1ccc(NC(=O)CN2C(=O)CSc3ccc(S(=O)(=O)N4CCC(C)CC4)cc32)cc1`, the max response was 9.42%.

Regarding `COc1ccc(N(C)S(=O)(=O)c2ccc3c(c2)CC(C)N3C(=O)C2CC2)c(OC)c1` (configuration not stated), the max response was 3.16%.

On to `COc1cc(/C=N/NC(=O)c2cc(C)n(-c3ccc(F)cc3)c2C)cc(OC)c1O`, for which the max response is 18.9%.

For the compound `CC(C)c1cc(C(N)=O)c(NC(=O)c2cccc(COc3ccc(Br)cc3)c2)s1`, the max response is 142% (active).

With `Cn1c(SCC(=O)N2CCCC2)nnc1-c1ccc2c(c1)OCO2`, the max response is 18.9% (active).

On to `Cc1ccc(C23CC4CC(CC(C(=O)NCC(=O)O)(C4)C2)C3)cc1`, for which the max response is -6.43%.

As to `CC1CCCN(CCCNC(=O)CN2C(=O)COc3ccc(S(=O)(=O)N4CCOCC4)cc32)C1` (configuration not stated), the max response is -6.25%.

Consider `CCn1c(=S)sc2c(=O)n(CC(=O)Nc3cccc(Br)c3)c(C)nc21`, for which the max response is -2.2%.

In the case of `O=C(CSc1nc2ccccc2o1)N1c2ccccc2Sc2ccc(Cl)cc21`, the max response is -1.63%.

As to `O=C(Cn1c(NCCO)nc2ccccc21)c1ccc(Cl)cc1Cl`, the max response was -1.01%.

Turning to `O=c1c2ccccc2nc(/C=C/c2ccc(F)cc2)n1-c1ccccc1O`, the max response was 6.44%.

For `CC(C)Cc1cc(C(=O)Nc2cc(Br)ccc2O)no1`, the max response was 31.8% (active).

Consider `Oc1ccccc1CN1CCN(C(c2ccccc2)c2ccccc2)CC1`, for which the max response is 2.23%.

In the case of `CCCCc1ccc(NC(=O)NCc2cccnc2)cc1`, the max response was 16%.

Consider `CCOC(=O)C1=C(N)N(c2ccc(C)cc2)C2=C(C(=O)CCC2)C1c1cccs1` (configuration not stated), for which the max response was 5.25%.

For `O=C(Cn1ccc2cc(S(=O)(=O)N3CCCC3)ccc21)NCc1ccccc1`, the max response was 12.1%.

`CC(=O)Nc1ccc(S(=O)(=O)N(C)CC(=O)NCCC2=CCCCC2)cc1`: the max response was 8.71%.

For the compound `CC(C)CCn1cnc2c1c(=O)n(CC(=O)NC(N)=O)c(=O)n2Cc1ccccc1`, the max response was -9.03%.

Turning to `COc1ccc(N(C(=O)c2ccc(C)cc2)S(=O)(=O)c2cccs2)cc1`, the max response was 10.9%.

`Cn1c(=O)n(C)c2cc(C(=O)Nc3ccc4c(c3)OCO4)ccc21`: the max response was 21.7% (active).

On to `Cc1cccc(CSc2nc3c(c(=O)n2C)SCC3)c1`, for which the max response was 8.73%.

In the case of `Cc1ccc(C(=O)N2CCCCCC2)cc1Br`, the max response is 10.4%.

In the case of `Cc1cc(OCc2ccc(C(=O)Nc3ccc(C(=O)O)cc3)o2)ccc1Cl`, the max response was 0.897%.

As to `COc1cccc(-c2coc3cc4oc(=O)c(CC(=O)O)c(C)c4cc23)c1`, the max response was 7.42%.

As for `CC(C)(C)C1CCC(=NNC(=O)c2ccc(Br)o2)CC1` (configuration not stated), the max response was 35.2% (active).

Turning to `COc1ccccc1N1CCN(c2ccc([N+](=O)[O-])nc2)CC1`, the max response is 12.7%.

Regarding `COc1ccc(C2CC(O)(c3ccccc3)Oc3cc(C)cc(C)c32)cc1` (configuration not stated), the max response was 15.7%.

In the case of `Cc1ccc(S(=O)(=O)N(CC(=O)Nc2cccnc2)c2ccc(Br)cc2)cc1`, the max response was 18.2%.

Take `CCOc1ccc(C(C)=O)cc1CSc1nnc(-c2ccncc2)n1CCOC`: the max response was -6.17%.

On to `O=S(=O)(Nc1ccc2cn[nH]c2c1)c1ccccc1`, for which the max response is 5.04%.

On to `Cc1nnc(SCC(=O)Nc2cccc(N)c2)n1-c1ccccc1`, for which the max response was -3.71%.

Take `Oc1oc(-c2ccccc2Br)nc1/C=N/c1ccccn1`: the max response was 34.5% (active).

Consider `O=C(Oc1c(-c2ccco2)oc2ccccc2c1=O)c1cccnc1`, for which the max response is 12.7% (active).

Turning to `COc1ccc2[nH]cc(CCN3C(=O)c4ccc(C(=O)O)cc4C3=O)c2c1`, the max response was 21.7% (active).

Regarding `COc1cc(C2C(N3C(=O)c4ccccc4C3=O)C(=O)N2c2ccc(C)c(C)c2)cc(OC)c1OC` (configuration not stated), the max response was -1.4%.

`COc1cccc(CC2(CO)CCCN(Cc3nc(-c4cccs4)oc3C)C2)c1` (configuration not stated): the max response was 1.79%.

For the compound `Cc1ccc(-c2nn(-c3ccccc3)cc2/C=C2\SC(=S)N(CCCCCC(=O)O)C2=O)o1`, the max response is 1.36%.
